Consider 46 molecules from PubChem BioAssay AID743279 (National Center for Advancing Translational Sciences (NCATS), 2014).

Among all 360,000 compounds or so, about 17,000 (4.7%) were called active. Not shown: some 5% with an inconclusive outcome. Cut-off read from the data, not from the text of the source: active = activity change below about -50%; inconclusive = mostly about -30% to -49%; inactive = weaker than that. For the sample, actives were picked, then their nearest neighbours and some compounds at random.
% is set by controls: 0 for no effect and ±100 for the full control effect.

This assay is described as follows: qHTS for Inhibitors of Inflammasome Signaling: IL-1-beta AlphaLISA Primary Screen. The note with it: THP-1 LPS/ATP IL-1B secretion, 16 h; at 57.5 µM, active compounds read low. From the text: Inflammasomes are a set of intracellular multi-protein complexes that enable autocatalytic activation of inflammatory caspases and drive the innate immune response to counter harmful agents. […] A qHTS assay, based on AlphaLISA technology, was developed to screen the Molecular Libraries Small Molecule Repository (MLSMR) to look for novel inflammasome inhibitors. The assay detects IL-1B using AlphaLISA anti-IL-1B acceptor and donor beads. A decreased emission signal, indicating reduced IL-1B secretion, is the desired outcome for this assay. NIH Chemical Genomics Center [NCGC] NIH Molecular Libraries Probe Centers Network [MLPCN] MLPCN Grant: MH095513 Assay Provider: Shyam Biswal Ph.D., Johns Hopkins University Immunity. 2012 Jul 27;37(1):85-95. PMID: 22819042 [2] Curr Pharm Des. 2012;18(16):2320-8. PMID: 22390695
Three microliters containing 3000 THP-1 cells were dispensed into the wells of solid, white, tissue culture treated Greiner 1,536-well plates. Library compounds and positive control, Glyburide, were pin-transferred (23 nL) by a Kalypsys pin-tool equipped with a 1,536-pin array, resulting in final compound concentration ranges of 2.5 nM to 57.5 uM. After 1 hr of cell culture incubation (37 °C, 5% CO2), 1 microL of 1 microg/mL lipopolysaccharide (250 ng/mL, final) and 5 mM ATP (1.25 mM, final) were added to stimulate the cells. After 16 hr of cell culture incubation with the compounds, 1.5 uL of anti-IL-1B acceptor beads (6 ug/mL, final) and biotinylated antibody (0.6 nM, final) were added to the plate, followed by a 1 hr incubation at ambient temperature. To detect the secreted IL-1B, 1.5 uL of AlphaLISA SA-Donor beads (24 ug/mL, final) were added, followed by 30 min of incubation in the dark at ambient temperature. The AlphaLISA signal was read by a PerkinElmer EnVision plate reader with an ultrasensitive luminescence detector and 1536 Plate HTS AlphaScreen aperture (excitation of 680nm and emission of 615nm).
(In general: Quantitative high-throughput screening tests each substance at several concentrations.)
On to `COc1c(C)cc(C(O)c2ncc(-c3cccc(C(F)(F)F)c3)[nH]2)cc1C` (stereo unspecified), for which the activity change is -19.6% (inactive). Then `CC(Nc1nc(N2CCOCC2)nc2ccccc12)c1ccccc1` (stereo unspecified), with 0% (inactive); and `CSc1ccccc1C(=O)Nc1cccc(C(C)=O)c1`, with -2.09% (inactive); and `O=C(Nc1ccncc1)c1c(F)cccc1F`, with -66.7% (active). The same measure for `COc1cc(/C=C/c2ccc(/C=C/c3cc(OC)c(OC)c(OC)c3)cc2)cc(OC)c1OC`: 94.5% (inactive); for `CC1=C/C(=N\OS(=O)(=O)c2ccccc2)C=CC1=O`: -100% (active).

Regarding `Cc1ccc(-c2nc3c(C)cc(Br)cn3c2Cc2ccccc2)cc1`, the activity change was 58% (inactive). Regarding `CCNC(=O)C1CCCN(C(=O)c2cc(F)ccc2C)CC1` (stereo unspecified), the activity change was 26.6% (inactive). Consider `CCN(CC)C(=O)c1sc(NC(=O)c2ccco2)c(C#N)c1C`, for which the activity change is -26.1% (inactive). Then `COc1cc(OC)c(C(=O)NCc2ccc3c(c2)OCO3)cc1OC`, with 38% (inactive); and `CCOC(=O)Cc1csc(NC(=O)Nc2ccccc2)n1`, with -69.2% (active). Then `Cc1cc(C)cc(N(CC(=O)NC2CCCC2)C(=O)CCC(=O)Nc2cc(C)on2)c1`, with 23.6% (inactive); and `COc1ccc(-n2cc(CN(C)Cc3n[nH]c(=O)[nH]3)c(-c3cccc(F)c3)n2)cc1`, with -3.96% (inactive); and `CC(=O)Nc1ccc(NC(=O)COc2ccc(S(=O)(=O)NC(C)c3ccccc3)cc2)cc1` (stereo unspecified), with 18.3% (inactive).

As to `CC1CN(Cc2ccccc2)C(=S)NC1=O` (stereo unspecified), the activity change was 5.57% (inactive). `COc1cccc(NC(=O)CN(C)C(=O)CSCc2nc3scc(-c4cccs4)c3c(=O)[nH]2)c1`: the activity change is -57.4% (active).

As to `CC(NC(=O)COC(=O)c1ccc2ccccc2n1)c1ccccc1` (stereo unspecified), the activity change was 2.13% (inactive). Regarding `CN(Cc1ccccc1)CC(O)COc1ccc(CNCc2cc3ccccc3s2)cc1` (stereo unspecified), the activity change is -52.3% (active). The same measure for `CCOC(=O)CSc1nnc(CNc2ccc(F)cc2)o1`: 3.99% (inactive); for `CCC(C)C1(C2CCCC2)NC(=O)NC1=O` (stereo unspecified): -5.19% (inactive).

Regarding `COc1cc(CNC2CCCCC2)c(Br)cc1OC1CCCC1`, the activity change was -64.3% (active). Turning to `COc1cc(CNc2ncnc3c2ncn3[C@H]2CN(Cc3cccs3)C[C@@H](CO)O2)cc(OC)c1OC`, the activity change was 0.705% (inactive). Turning to `COc1cc(C(=O)NCc2nnc(SCC(=O)c3ccc(Cl)cc3)o2)cc(OC)c1OC`, the activity change was 9.13% (inactive). Take `CN(C)C(=S)N=c1ssc(=S)n1Cc1ccco1`: the activity change was 1.33% (inactive). The same measure for `Nc1c(Cl)cc(-c2csc(N3CCCC3c3nc4cc(Cl)c(Cl)cc4n3CCOCCO)n2)cc1Cl` (stereo unspecified): -4.36% (inactive); for `C[C@H](CO)N1C[C@H](C)[C@@H](CN(C)C(=O)C2CCCCC2)OCc2cnnn2CCCC1=O`: 2.8% (inactive).

For `COc1ccc2sc(N(CCCN(C)C)C(=O)c3ccc(S(=O)(=O)N(C)C4CCCCC4)cc3)nc2c1`, the activity change is -72.4% (active).

On to `Cc1cccc(C)c1NC(=O)C(c1cccc(F)c1)N1CCN(C)CC1` (stereo unspecified), for which the activity change is -18.5% (inactive). The same measure for `O=S1(=O)CC(N2CCN(CCO)CC2)CN1Cc1cn(Cc2cccc(Cl)c2)nn1` (stereo unspecified): 13.7% (inactive); for `Cc1coc2c(O)cc3c(c12)OC1(N2CCCCC2)C(=O)NCCCC31` (stereo unspecified): -99.3% (active). `CCCCCCN1CCN(C2CN(Cc3cn(CCCCCC)nn3)S(=O)(=O)C2)CC1` (stereo unspecified): the activity change is -17.7% (inactive).

In the case of `CC(=O)Nc1cccc(-c2ccnc3c2CC(C)(C(=O)NCc2ccco2)O3)c1` (stereo unspecified), the activity change is 78.5% (inactive). The same measure for `Cc1ccc(COc2ccc(/C=N/NC(=O)CN3CCCCC3)cc2)cc1`: -51.4% (active).

Consider `CCNC(=O)CCc1nc(-c2ccc(C(C)(C)C)cc2)no1`, for which the activity change is -3.31% (inactive). The same measure for `Cc1nn(C)c(Cl)c1CN1CCC(n2nccc2NC(=O)C2CCCC2)CC1`: 22.9% (inactive); for `COC(=O)c1ccc2nc(C3CCCCC3)c(Cc3cccc(F)c3)n2c1`: 20.9% (inactive). Then `O=C(O)c1ccccc1-c1cccc2nncn12`, with -10.3% (inactive).

For `Cc1ccc(S(=O)(=O)N2CCN(C(=O)c3cccs3)CC2)cc1`, the activity change was 0% (inactive). Turning to `Cc1ccc(C(O)c2ncc(-c3ccccc3F)[nH]2)cc1F` (stereo unspecified), the activity change was 0.413% (inactive).

As for `CC1=C(C(=O)N2CCOCC2)CC(CC(=O)NCc2cccc3ccccc23)C(=O)N1CCC1=CCCCC1` (stereo unspecified), the activity change is -8.18% (inactive). Regarding `COC(C[C@@H]1O[C@@H]1C(=O)[C@H](C)OCc1ccccc1)OC`, the activity change was 8.19% (inactive). `O=C(c1cc(C2CCCCN2S(=O)(=O)c2ccccc2)on1)N1CCOCC1` (stereo unspecified): the activity change was 0% (inactive).

With `COc1ccc2cc(C(=O)O)n(CC(=O)c3ccccc3)c2c1`, the activity change was 0% (inactive). The same measure for `CC(CC(=O)C1C(C)C=CCC1(C)C)NNC(N)=O` (stereo unspecified): 2.93% (inactive); for `COc1ccc(C(C[N+](=O)[O-])n2nc(C)cc2C)cc1` (stereo unspecified): -102% (active).

As to `COc1ccc(CC(=O)NCc2nnc(SCC(=O)Nc3ncc(C)s3)n2C)cc1`, the activity change was 15.7% (inactive).
